Only some compounds are listed: those with a hit (about 6.5% of all), similar ones and a draw of the others.
MARV entry inh = inhibitors of Marburg virus binding or cell entry. Marburg virus pseudotyped entry inhibition, cell reporter. Potency, µM (titrated, usually from 37.8 µM), hits mostly inhibitors. hit rate 1.8% among 300,000. AID 540276; calls by dose curve; tested in HEK293 cells
VACV mCherry inh = vaccinia inhibition (mCherry reporter) | hit rate 0.63% among 310,000 | Vaccinia virus mCherry reporter infection, fluorescence | Potency, µM (titrated, usually from 36.5 µM), actives largely listed as inhibitors; calls by dose curve; tested in A549 cells; note: nearly all actives have a fitted effect of over 35% in size
Vaccinia Venus = vaccinia inhibition (Venus reporter); Vaccinia virus Venus reporter expression, fluorescence; Potency, µM (doses to about 36.5 µM), most hits filed as inhibitors; hit rate 0.46% among 330,000; AID 720580; calls by dose curve; tested in A549 cells; note: nearly all actives have a fitted effect of over 30% in size
HCMV inh = human cytomegalovirus inhibition; HFF cells, HCMV-luciferase reporter, 72 h; hits give low values; activity change, negative = inhibition, % at 57.5 µM; hit rate 4.5% among 410,000; in the data active = activity change below about -60%; inconclusive = no clear call, values can overlap the other calls; inactive = above about -39%
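Screen run at 2 compound doses on HFFs infected with reporter HCMV, MOI 1 PFU/cell. Luciferase activity from cell lysates at 72 h post infection gave inhibition relative to buffer-only and Salinomycin wells.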
Lassa entry inh = Lassa virus entry inhibition; Lassa virus pseudotype entry inhibition, cell reporter; Potency, µM (top dose mostly 37.9 µM), actives largely listed as inhibitors; hit rate 1.2% among 300,000; calls by dose curve; tested in HEK293 cells; note: nearly all actives have a fitted effect of over 50% in size
FMDV inh = foot and mouth disease virus antiviral activity | FMDV antiviral cell-based qHTS | Potency, µM (titrated, usually from 57.9 µM), actives largely listed as inhibitors | hit rate 1.2% among 410,000; calls by dose curve; tested in HEK293T cells; note: read-out not given here; nearly all actives have a fitted effect of over 45% in size
Large screens that a line does not name were inactive; ! = not confirmed by another sample.

CS(=O)(=O)N1CCN=C1SCc1ccc([N+](=O)[O-])cc1	MARV entry inh inconclusive, HCMV inh -65
Cn1c(=O)c(Nc2ccc(O)cc2)c2c3c(cccc31)C(=O)c1ccccc1-2	HCMV inh -60.7
Nc1nc(NCc2ccccc2)nc(NCc2ccccc2)c1[N+](=O)[O-]	MARV entry inh inconclusive, HCMV inh inconclusive
Cc1nc(NCCc2ccc(S(N)(=O)=O)cc2)c2c(C)c(C)sc2n1	MARV entry inh inconclusive, VACV mCherry inh inconclusive, Vaccinia Venus inconclusive, HCMV inh -88, Lassa entry inh inconclusive, FMDV inh 22µM
O=C(c1ccc2c3c(cccc13)CC2)C1CCCN(Cc2ncc[nH]2)C1 (configuration not stated)	Lassa entry inh inconclusive
C/C(=N\N=C1\NC(=O)C(Cc2ccccc2)S1)c1ccccc1 (configuration not stated)	Lassa entry inh 2.31µM (no result: VACV mCherry inh, Vaccinia Venus)
CS(=O)(=O)Nc1cc(C(=O)N2CCNC(=O)C2)c2c(c1)ncn2CCc1ccccc1	none (no result: MARV entry inh, HCMV inh, Lassa entry inh)
CCCOc1ccc(C2C(=O)N(C3CCCCC3)CC(=O)N2CCc2ccccc2)cc1OC (configuration not stated)	none (no result: MARV entry inh)
CC#CCN1c2ccccc2[C@]23C[C@@H](C(=O)OC)N(C(=O)C4CCC4)C2=NC(C(=O)OC)=C(C(=O)OC)[C@H]13	HCMV inh -75 (no result: MARV entry inh, Lassa entry inh)
N#Cc1c2n(c3c(=S)nc[nH]c13)CCCCC2	HCMV inh -74.7 (no result: VACV mCherry inh)
Cc1cc(NC(=O)COC(=O)c2ccc(Cl)cc2)no1	none (no result: MARV entry inh, Lassa entry inh)
CC1CCc2c(nc3sc4c(c3c2N)CCCC4)C1 (configuration not stated)	MARV entry inh 11µM, Vaccinia Venus inconclusive, HCMV inh inconclusive
COc1cc(CN2CCC3(CC2)c2ccccc2[C@@H](NC(=O)c2ccccc2OC)[C@@H]3O)ccc1F	FMDV inh inconclusive (no result: MARV entry inh, HCMV inh, Lassa entry inh)
COc1ccc(C2c3[nH]c4ccccc4c3CCN2C(=O)CCC2CCCC2)cc1 (configuration not stated)	HCMV inh -82, Lassa entry inh inconclusive (no result: MARV entry inh)
C[C@H]1Cc2c(-c3ccccc3)nc3c(c2CO1)CN(C(=O)Nc1cccc(C#N)c1)CC3	none (no result: VACV mCherry inh, Vaccinia Venus, HCMV inh, Lassa entry inh, FMDV inh)
O=C(NN=Cc1ccc2c(c1)OCO2)NN=Cc1ccc2c(c1)OCO2	MARV entry inh inconclusive, Lassa entry inh inconclusive
Cc1nonc1OCCNc1ccc([N+](=O)[O-])cc1[N+](=O)[O-]	MARV entry inh inconclusive
Cc1cc(C(C)(C)C)oc1C(=O)N(CC(=O)NC1CCCC1)c1c(C)cccc1C	MARV entry inh 10µM, VACV mCherry inh inconclusive, Vaccinia Venus inconclusive, Lassa entry inh inconclusive
CCOc1ccc(-c2nc(C#N)c(N3CCN(C)CC3)o2)cc1	HCMV inh -61.2, Lassa entry inh inconclusive
CC(C)c1ccc(NC(=O)c2ccc(F)c(S(=O)(=O)N3CCN(c4ccccc4F)CC3)c2)cc1	none (no result: MARV entry inh)
CC(=O)Nc1cccc(NC(=O)c2ccc(COc3ccccc3)cc2)c1	MARV entry inh inconclusive, Lassa entry inh inconclusive
CCOc1ccc(OCC(=O)N(CCC2=CCCCC2)c2c(N)n(Cc3ccccc3)c(=O)[nH]c2=O)cc1	HCMV inh -84.2 (no result: MARV entry inh, VACV mCherry inh, Vaccinia Venus, Lassa entry inh, FMDV inh)
COc1cc(C(=S)N2CCCCC2)ccc1O	none (no result: FMDV inh)
Cc1cccc(-n2ncc3c(N4CCC(C)CC4)ncnc32)c1	none (no result: MARV entry inh, Lassa entry inh)
Cc1cccc(OCC(=O)NCc2ccc3c(c2)CCN3C(=O)c2ccccc2)c1	Lassa entry inh inconclusive (no result: MARV entry inh)
COC(=O)[C@H](C)N(Cc1ccc(Cl)c(Cl)c1)S(=O)(=O)CCN1CCN(c2ccccc2)CC1	VACV mCherry inh 14µM, Vaccinia Venus inconclusive, FMDV inh inconclusive (no result: MARV entry inh, Lassa entry inh)
O=C(NCc1cccnc1)c1ccc(COc2ccc3c(c2)CCC3)o1	MARV entry inh 23µM, Lassa entry inh inconclusive, FMDV inh 18µM
CCn1c(=O)cc(OCC(=O)N2CCN(c3cccc(Cl)c3)CC2)c2ccccc21	MARV entry inh inconclusive
COc1ccc(-n2nc(C)c3c(C(F)(F)F)cc(-c4cccnc4)nc32)cc1	HCMV inh -73
CC(=O)Nc1cccc(NC(=O)CSc2nccn2Cc2ccco2)c1	HCMV inh -70!
CC1(c2ccccc2)O[C@@H]2C[C@H]3[C@@H]4CCC5=CC(=O)C=C[C@]5(C)[C@@]4(F)[C@@H](O)C[C@]3(C)[C@]2(C(=O)CO)O1 (some centres not stated)	MARV entry inh 10µM, VACV mCherry inh inconclusive, Vaccinia Venus inconclusive, Lassa entry inh inconclusive, FMDV inh inconclusive
CCNC(=O)C1(C)CCCN(Cc2ccc(-c3ccccn3)cc2)C1 (configuration not stated)	HCMV inh -100.1 (no result: MARV entry inh, Lassa entry inh)
COc1ccc(-c2c(-c3ccccc3)c(C(=O)C(=O)NCCCN(C)C)n3ccc4cc(OC)c(OC)cc4c23)cc1OC	MARV entry inh inconclusive, HCMV inh -96
